# Measurements reported in the supplement of paper PMC8728848.
# Shown is part of a subset that was picked to be rich in the strongest signals.
# Legend:
# Assay in all cases: glycan array binding signal (z-score within array); higher = stronger binding
# Settings in all cases: glycan notation: IUPAC condensed, linker removed
# [1] = biological target: Gal(b1-4)GlcNAc(b1-3)[Gal(b1-4)GlcNAc(b1-6)]Gal(b1-4)GlcNAc
# Summary of the method: (§1)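 The binding signal is a Z-score computed within each array. Data were drawn from 3228 arrays in the Consortium for Functional Glycomics database, restricted to those with a known protein sequence. Scores were averaged over arrays of the same protein sequence at different concentrations or buffers, and over linkers, and negative values can be taken as non-binding.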
# Gal3S(b1-4)Glc6S = biological target: Gal3S(b1-4)Glc6S
# Summary of the method: as §1
# Gal6S(b1-3)GlcNAc6S = biological target: Gal6S(b1-3)GlcNAc6S
# Summary of the method: as §1
# Gal6S(b1-4)Glc6S = biological target: Gal6S(b1-4)Glc6S
# Summary of the method: as §1
# Gal6S(b1-4)GlcNAc = biological target: Gal6S(b1-4)GlcNAc
# Summary of the method: as §1
# Gal6S(b1-4)GlcNAc6S = biological target: Gal6S(b1-4)GlcNAc6S
# Summary of the method: as §1
# GalNAc(b1-6)GalNAc = biological target: GalNAc(b1-6)GalNAc
# Summary of the method: as §1
# [2] = biological target: GlcNAc(a1-4)Gal(b1-3)GlcNAc
# Summary of the method: as §1
# [3] = biological target: GlcNAc(b1-2)[GlcNAc(b1-6)]Man(a1-6)[GlcNAc(b1-2)Man(a1-3)]Man(b1-4)GlcNAc(b1-4)GlcNAc
# Summary of the method: as §1
# GlcNAc(b1-3)Fuc = biological target: GlcNAc(b1-3)Fuc
# Summary of the method: as §1
# [4] = biological target: GlcNAc(b1-3)Gal(b1-4)GlcNAc(b1-3)GalNAc
# Summary of the method: as §1
# [5] = biological target: GlcNAc(b1-3)Gal(b1-4)GlcNAc(b1-3)[GlcNAc(b1-3)Gal(b1-4)GlcNAc(b1-3)]GalNAc
# Summary of the method: as §1
# [6] = biological target: GlcNAc(b1-3)Gal(b1-4)GlcNAc(b1-6)[Gal(b1-3)]GalNAc
# Summary of the method: as §1
# GlcNAc(b1-4)GlcNAc = biological target: GlcNAc(b1-4)GlcNAc
# Summary of the method: as §1
# [7] = biological target: GlcNAc(b1-4)GlcNAc(b1-4)GlcNAc(b1-4)GlcNAc(b1-4)GlcNAc
# Summary of the method: as §1
# Kdn(a2-6)Gal(b1-4)GlcNAc = biological target: Kdn(a2-6)Gal(b1-4)GlcNAc
# Summary of the method: as §1
# Man(b1-4)GlcNAc = biological target: Man(b1-4)GlcNAc
# Summary of the method: as §1
# [8] = biological target: Neu5Ac(a2-3)Gal(b1-3)GlcNAc(b1-2)Man
# Summary of the method: as §1
# [9] = biological target: Neu5Ac(a2-3)Gal(b1-3)[Fuc(a1-4)]GlcNAc(b1-3)Gal(b1-3)[Fuc(a1-4)]GlcNAc
# Summary of the method: as §1
# [10] = biological target: Neu5Ac(a2-3)Gal(b1-3)[Neu5Ac(a2-6)]GalNAc
# Summary of the method: as §1
# [11] = biological target: Neu5Ac(a2-3)Gal(b1-4)GlcNAc
# Summary of the method: as §1
# [12] = biological target: Neu5Ac(a2-3)Gal(b1-4)GlcNAc(b1-3)Gal(b1-4)GlcNAc(b1-3)Gal(b1-4)GlcNAc(b1-2)Man(a1-3)[Neu5Ac(a2-3)Gal(b1-4)GlcNAc(b1-3)Gal(b1-4)GlcNAc(b1-3)Gal(b1-4)GlcNAc(b1-2)Man(a1-6)]GalNAc
# Summary of the method: as §1
# [13] = biological target: Neu5Ac(a2-3)Gal(b1-4)[Fuc(a1-3)]GlcNAc(b1-3)Gal(b1-4)GlcNAc
# Summary of the method: as §1
# [14] = biological target: Neu5Ac(a2-3)Gal(b1-4)[Fuc(a1-3)]GlcNAc(b1-6)[Gal(b1-3)]GalNAc
# Summary of the method: as §1
# [15] = biological target: Neu5Ac(a2-3)[GalNAc(b1-4)]Gal(b1-4)Glc
# Summary of the method: as §1
# [16] = biological target: Neu5Ac(a2-6)GalNAc(b1-4)GlcNAc6S
# Summary of the method: as §1
# Neu5Gc(a2-6)GalNAc = biological target: Neu5Gc(a2-6)GalNAc
# Summary of the method: as §1
binder,measurement,setting,value
Epa12 (Candida glabrata) (protein) MGSSHHHHHHSSGLVPRGSHMLEPDNSLQIFDSFLSNPSKYPLGCSPKITNPKKGLSMELYSYPYRKKGSHPCWDPAYLDPNFPRVGYKKNKLIARVDGVSGDINFNFHPKRQCTPIADYLPPNFNYNEPITTTNFTMLLYGYFKPKVTGLHTFDISADDLLFMNFGAGNAFDCCRRDSTADTFGNYVAWAIWGRRIVRNKLTVRLDKGIYYPLRLFFNNRDYYGQMRLTFKTEHGSERITDFSDYFFSVDDTSEGCPGLITYESECADVKSSTVLETDYITIQAEKE,glycan array binding signal (z-score),[1],-0.194
same,glycan array binding signal (z-score),Gal3S(b1-4)Glc6S,-0.255
same,glycan array binding signal (z-score),Gal6S(b1-3)GlcNAc6S,3.83
same,glycan array binding signal (z-score),Gal6S(b1-4)Glc6S,7.51
same,glycan array binding signal (z-score),Gal6S(b1-4)GlcNAc,1.98
same,glycan array binding signal (z-score),Gal6S(b1-4)GlcNAc6S,8.69
same,glycan array binding signal (z-score),GalNAc(b1-6)GalNAc,-0.347
same,glycan array binding signal (z-score),[2],-0.483
same,glycan array binding signal (z-score),[3],-0.332
same,glycan array binding signal (z-score),GlcNAc(b1-3)Fuc,-0.36
same,glycan array binding signal (z-score),[4],-0.307
same,glycan array binding signal (z-score),[5],-0.348
same,glycan array binding signal (z-score),[6],-0.32
same,glycan array binding signal (z-score),GlcNAc(b1-4)GlcNAc,-0.359
same,glycan array binding signal (z-score),[7],-0.032
same,glycan array binding signal (z-score),Kdn(a2-6)Gal(b1-4)GlcNAc,-0.005
same,glycan array binding signal (z-score),Man(b1-4)GlcNAc,-0.301
same,glycan array binding signal (z-score),[8],-0.336
same,glycan array binding signal (z-score),[9],-0.342
same,glycan array binding signal (z-score),[10],-0.335
same,glycan array binding signal (z-score),[11],-0.321
same,glycan array binding signal (z-score),[12],-0.239
same,glycan array binding signal (z-score),[13],-0.251
same,glycan array binding signal (z-score),[14],-0.245
same,glycan array binding signal (z-score),[15],-0.34
same,glycan array binding signal (z-score),[16],-0.36
same,glycan array binding signal (z-score),Neu5Gc(a2-6)GalNAc,-0.309
